By inhibition is commonly meant the drop in the measured response relative to a control, in per cent.

Calls of active or inactive are those of the source. No rule for the calls is given here.

We go through 18 compounds from PubChem BioAssay.

For the experiment, the target named is Pantothenate synthetase (Mycobacterium tuberculosis (strain ATCC 25618 / H37Rv)) (UniProt P9WIL5). The experiment is described as follows: Recombinant Mtb pantothenate synthetase (PanC) inhibitors, coupled enzyme, confirmatory (AID 375).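 Also: 0% = full reaction with vehicle and 100% = no enzyme background.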 Particulars: coupled enzyme assay; at 10 µM, hits give high values.
Pantothenate synthetase (Mycobacterium tuberculosis (strain ATCC 25618 / H37Rv)), sequence (P9WIL5 whole entry, looked up): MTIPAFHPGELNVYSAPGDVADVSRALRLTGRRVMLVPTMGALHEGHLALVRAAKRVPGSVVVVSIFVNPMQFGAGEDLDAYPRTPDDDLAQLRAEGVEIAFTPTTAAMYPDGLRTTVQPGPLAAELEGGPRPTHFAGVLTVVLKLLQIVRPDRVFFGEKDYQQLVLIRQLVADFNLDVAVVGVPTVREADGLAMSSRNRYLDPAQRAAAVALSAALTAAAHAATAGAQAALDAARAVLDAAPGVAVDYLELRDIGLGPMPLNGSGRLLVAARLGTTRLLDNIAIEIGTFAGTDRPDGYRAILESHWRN
Consider `O=C(c1ccc(Br)cc1)N1CCN(S(=O)(=O)c2ccccc2)CC1`, for which the inhibition was 0% (inactive).

On to `CC(C)CNS(=O)(=O)c1ccc(CCC(=O)N2CCOCC2)cc1`, for which the inhibition was 0% (inactive).

Regarding `COc1ccc(OC)c(C(=O)c2ccc(C(=O)O)cc2)c1`, the inhibition is 0% (inactive).

On to `Cc1ccc2cc(C#N)c(NCCCNC(=O)C3CCCO3)nc2c1` (stereo not drawn), for which the inhibition is 0% (inactive).

For `CCOC(=O)N1CCN(CC(=O)Nc2c(C(=O)OC)[nH]c3cccc(Cl)c23)CC1`, the inhibition is 0% (inactive).

Turning to `O=C(CSc1nc(-c2ccc(F)cc2)cs1)N1CCOCC1`, the inhibition is 0% (inactive).

As to `CCN(C(=O)c1cc2cc3ccc(C)cc3nc2o1)c1ccc(OC)cc1`, the inhibition was 6% (inactive).

For the compound `c1ccc(Cc2nn3c(Cn4cnc5ccccc54)nnc3s2)cc1`, the inhibition was 4% (inactive).

Turning to `C=CCOc1nc2c(c(=O)n(C)c(=O)n2C)n1C`, the inhibition was 0% (inactive).

Consider `CSc1nnc2c3ccccc3n(CCc3ccccc3)c2n1`, for which the inhibition is 0% (inactive).

As to `Cc1cc(C)cc(N2CCCn3c2nc2c3c(=O)n(CCN3CCOCC3)c(=O)n2C)c1`, the inhibition is 7% (inactive).

For the compound `CCCC(=O)Nc1ccccc1NC(=O)CN(C)S(=O)(=O)c1ccc(C)cc1`, the inhibition is 2% (inactive).

As for `CC(=O)Nc1ccccc1OCc1nnc(-c2cccs2)o1`, the inhibition was 0% (inactive).

Regarding `COc1ccc(C)cc1NC(=O)COCC(=O)O`, the inhibition is 0% (inactive).

Take `S=c1[nH]ncn1-c1ccccn1`: the inhibition is 5% (inactive).

For `COc1ccc(C)cc1S(=O)(=O)N(C)CC(=O)Nc1ccc2c(c1)OCO2`, the inhibition is 0% (inactive).

Take `CCN(CCNC(=O)C1CCN(S(C)(=O)=O)CC1)c1ccccc1`: the inhibition was 6% (inactive).

For `CCOC(=O)Cc1c(C)c2c(O)cc(O)cc2oc1=O`, the inhibition was 8% (inactive).
